Laboratory results as given in the supplement of paper PMC10849652.
Targets with a hit are over-represented here; the source holds about 7,900 in all. About 0.6% of all pairs of compound and target were hits.

Tests used:
Assay in all cases: log2 fold change, soluble protein after heating vs DMSO (PISA); higher = thermal stabilisation; K562 cells, 10 uM, 30 min; active = over 0.2 and 3.5 SD of the protein, either way, in both replicates (recomputed)
[1] = compound: CN1CCN(CCOc2cc(OC3CCOCC3)c3c(Nc4c(Cl)ccc5c4OCO5)ncnc3c2)CC1 [saracatinib]
Outline: (§1)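 Aliquots of K562 cells (2×10^6 cells/mL) treated with 10 μM compound for 30 min were heated for 3 min over 48°C-58°C. After pooling and extraction in PBS with 0.5% NP-40 at 4°C, soluble protein from a 21,000xg, 90 min spin was quantified by TMTpro 16plex LC-MS/MS with channel sums equalised. Thermal stability is expressed against control samples, from duplicates, as a log2 fold change.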

[2] = compound: CN1CCN(c2nc(C3=C(c4c[nH]c5ccccc45)C(=O)NC3=O)c3ccccc3n2)CC1 [sotrastaurin]
Outline: as §1

[3] = compound: CN1CC[C@H](c2c(O)cc(O)c3c(=O)cc(-c4ccccc4Cl)oc23)[C@H](O)C1 [alvocidib]
Outline: as §1

[4] = compound: CN1CCc2c(c3ccccc3n2Cc2ccc(C(=O)NO)cc2)C1 [Tubastatin A]
Outline: as §1

[5] = compound: CNC(=O)C1=CC=CC=C1NC2=NC(=NC=C2Cl)NC3=C(C=C(C=C3)N4CCOCC4)OC
Outline: as §1

[6] = compound: CNC(=O)c1ccc(Nc2ncc(C(F)(F)F)c(NCc3nccnc3N(C)S(C)(=O)=O)n2)cc1 [defactinib]
Outline: as §1

[7] = compound: CNCc1ccc(-c2[nH]c3cc(F)cc4c3c2CCNC4=O)cc1 [rucaparib]
Outline: as §1

[8] = compound: CNc1nc(-c2ccc3c(N)n[nH]c3c2)cc(N2C[C@@H](C(=O)NC3CCCCC3)CC[C@H]2C)n1
Outline: as §1

[9] = compound: COC(=O)N[C@@H](C)CNc1nccc(-c2cn(C(C)C)nc2-c2cc(Cl)cc(NS(C)(=O)=O)c2F)n1 [encorafenib]
Outline: as §1

[10] = compound: COC(=O)[C@H](CCSC)NC(=O)C1=C(C=C(C=C1)NC[C@H](CS)N)C2=CC=CC=C2
Outline: as §1

Measured: log2 fold change

TBC1D10B (UniProt Q4KMP7)
inactive: [1] -0.025 | [2] -0.036 | [3] -0.036 | [4] 0.001 | [5] -0.015 | [6] -0.008 | [7] 0.094 | [8] 0.009 | [9] 0.048 | [10] -0.023

SLC44A2 isoform 2 (UniProt Q8IWA5)
Chain of UniProt Q8IWA5 (Q8IWA5 whole entry, looked up): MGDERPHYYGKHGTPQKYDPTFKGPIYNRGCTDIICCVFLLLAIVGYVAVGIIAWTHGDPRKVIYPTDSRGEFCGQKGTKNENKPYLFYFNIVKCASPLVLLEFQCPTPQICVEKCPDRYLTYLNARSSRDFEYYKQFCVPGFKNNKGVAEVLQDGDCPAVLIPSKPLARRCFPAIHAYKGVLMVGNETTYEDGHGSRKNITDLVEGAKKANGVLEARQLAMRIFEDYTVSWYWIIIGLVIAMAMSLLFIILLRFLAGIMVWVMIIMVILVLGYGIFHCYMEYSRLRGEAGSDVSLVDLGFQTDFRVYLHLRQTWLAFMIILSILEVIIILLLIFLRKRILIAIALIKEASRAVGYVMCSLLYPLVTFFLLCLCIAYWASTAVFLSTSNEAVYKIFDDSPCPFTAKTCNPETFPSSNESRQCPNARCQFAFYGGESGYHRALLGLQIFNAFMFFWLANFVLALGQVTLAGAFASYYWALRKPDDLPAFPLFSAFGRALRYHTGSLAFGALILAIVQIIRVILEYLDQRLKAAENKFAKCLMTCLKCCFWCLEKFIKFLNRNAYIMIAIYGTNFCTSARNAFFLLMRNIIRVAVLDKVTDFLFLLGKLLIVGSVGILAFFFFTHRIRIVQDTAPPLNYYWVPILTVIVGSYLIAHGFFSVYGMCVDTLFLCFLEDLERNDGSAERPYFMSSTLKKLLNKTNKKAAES
inactive: [1] 0.104 | [2] 0.056 | [3] -0.051 | [4] -0.053 | [5] -0.055 | [6] -0.137 | [7] -0.044 | [8] 0.043 | [9] -0.125 | [10] 0.02

SNX9 (UniProt Q9Y5X1)
inactive: [1] 0.01 | [2] -0.064 | [3] -0.069 | [4] -0.025 | [5] 0.038 | [6] -0.112 | [7] 0.058 | [8] -0.005 | [9] 0.049 | [10] 0

STX7 (UniProt O15400)
Chain of UniProt O15400 (O15400 whole entry, looked up): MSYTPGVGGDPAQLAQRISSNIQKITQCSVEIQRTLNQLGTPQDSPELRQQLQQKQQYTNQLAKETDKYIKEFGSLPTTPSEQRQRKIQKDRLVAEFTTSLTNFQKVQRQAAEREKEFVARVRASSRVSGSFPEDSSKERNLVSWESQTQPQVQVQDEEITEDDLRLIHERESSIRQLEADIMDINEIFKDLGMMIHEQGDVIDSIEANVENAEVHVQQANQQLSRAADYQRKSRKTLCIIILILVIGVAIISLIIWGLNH
inactive: [1] 0.063 | [2] 0.026 | [3] -0.001 | [4] -0.036 | [5] 0.013 | [6] -0.033 | [7] 0.028 | [8] -0.014 | [9] -0.039 | [10] -0.02

SUPT5H (UniProt O00267)
inactive: [1] -0.01 | [2] -0.021 | [3] -0.075 | [4] 0.007 | [5] -0.004 | [6] -0.126 | [7] -0.062 | [8] 0.039 | [9] 0.076 | [10] -0.017

TGFBR1 isoform 2 (UniProt P36897)
active: [1] 0.371
inactive: [2] 0.026 | [3] -0.009 | [4] 0.023 | [5] -0.045 | [6] 0.039 | [7] 0.096 | [8] 0.041 | [9] 0.041 | [10] -0.055

SNRNP40 (UniProt Q96DI7)
inactive: [1] 0.068 | [2] -0.01 | [3] 0.143 | [4] -0.092 | [5] 0.045 | [6] 0.128 | [7] 0.012 | [8] -0.03 | [9] 0.039 | [10] -0.034

TENT5C (UniProt Q5VWP2)
inactive: [1] -0.127 | [2] 0.035 | [3] 0.115 | [4] 0.004 | [5] -0.133 | [6] 0.071 | [7] 0.171 | [8] -0.071 | [9] 0.094 | [10] -0.011

SRSF10 (UniProt O75494)
Chain of UniProt O75494 (O75494 whole entry, looked up): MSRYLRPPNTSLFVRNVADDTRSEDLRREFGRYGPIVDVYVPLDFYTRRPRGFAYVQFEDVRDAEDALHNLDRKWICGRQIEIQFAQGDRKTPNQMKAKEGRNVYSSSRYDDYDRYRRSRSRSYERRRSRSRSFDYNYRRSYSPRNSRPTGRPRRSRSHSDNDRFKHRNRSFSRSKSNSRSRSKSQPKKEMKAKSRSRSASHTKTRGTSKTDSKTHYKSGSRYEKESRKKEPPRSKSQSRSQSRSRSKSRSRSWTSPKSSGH
inactive: [1] -0.002 | [2] 0.041 | [3] 0.338 | [4] -0.009 | [5] -0.053 | [6] 0.233 | [7] 0.314 | [8] 0.068 | [9] 0.133 | [10] 0.14

SMG1 (UniProt Q96Q15)
Chain of UniProt Q96Q15 (Q96Q15 whole entry, looked up): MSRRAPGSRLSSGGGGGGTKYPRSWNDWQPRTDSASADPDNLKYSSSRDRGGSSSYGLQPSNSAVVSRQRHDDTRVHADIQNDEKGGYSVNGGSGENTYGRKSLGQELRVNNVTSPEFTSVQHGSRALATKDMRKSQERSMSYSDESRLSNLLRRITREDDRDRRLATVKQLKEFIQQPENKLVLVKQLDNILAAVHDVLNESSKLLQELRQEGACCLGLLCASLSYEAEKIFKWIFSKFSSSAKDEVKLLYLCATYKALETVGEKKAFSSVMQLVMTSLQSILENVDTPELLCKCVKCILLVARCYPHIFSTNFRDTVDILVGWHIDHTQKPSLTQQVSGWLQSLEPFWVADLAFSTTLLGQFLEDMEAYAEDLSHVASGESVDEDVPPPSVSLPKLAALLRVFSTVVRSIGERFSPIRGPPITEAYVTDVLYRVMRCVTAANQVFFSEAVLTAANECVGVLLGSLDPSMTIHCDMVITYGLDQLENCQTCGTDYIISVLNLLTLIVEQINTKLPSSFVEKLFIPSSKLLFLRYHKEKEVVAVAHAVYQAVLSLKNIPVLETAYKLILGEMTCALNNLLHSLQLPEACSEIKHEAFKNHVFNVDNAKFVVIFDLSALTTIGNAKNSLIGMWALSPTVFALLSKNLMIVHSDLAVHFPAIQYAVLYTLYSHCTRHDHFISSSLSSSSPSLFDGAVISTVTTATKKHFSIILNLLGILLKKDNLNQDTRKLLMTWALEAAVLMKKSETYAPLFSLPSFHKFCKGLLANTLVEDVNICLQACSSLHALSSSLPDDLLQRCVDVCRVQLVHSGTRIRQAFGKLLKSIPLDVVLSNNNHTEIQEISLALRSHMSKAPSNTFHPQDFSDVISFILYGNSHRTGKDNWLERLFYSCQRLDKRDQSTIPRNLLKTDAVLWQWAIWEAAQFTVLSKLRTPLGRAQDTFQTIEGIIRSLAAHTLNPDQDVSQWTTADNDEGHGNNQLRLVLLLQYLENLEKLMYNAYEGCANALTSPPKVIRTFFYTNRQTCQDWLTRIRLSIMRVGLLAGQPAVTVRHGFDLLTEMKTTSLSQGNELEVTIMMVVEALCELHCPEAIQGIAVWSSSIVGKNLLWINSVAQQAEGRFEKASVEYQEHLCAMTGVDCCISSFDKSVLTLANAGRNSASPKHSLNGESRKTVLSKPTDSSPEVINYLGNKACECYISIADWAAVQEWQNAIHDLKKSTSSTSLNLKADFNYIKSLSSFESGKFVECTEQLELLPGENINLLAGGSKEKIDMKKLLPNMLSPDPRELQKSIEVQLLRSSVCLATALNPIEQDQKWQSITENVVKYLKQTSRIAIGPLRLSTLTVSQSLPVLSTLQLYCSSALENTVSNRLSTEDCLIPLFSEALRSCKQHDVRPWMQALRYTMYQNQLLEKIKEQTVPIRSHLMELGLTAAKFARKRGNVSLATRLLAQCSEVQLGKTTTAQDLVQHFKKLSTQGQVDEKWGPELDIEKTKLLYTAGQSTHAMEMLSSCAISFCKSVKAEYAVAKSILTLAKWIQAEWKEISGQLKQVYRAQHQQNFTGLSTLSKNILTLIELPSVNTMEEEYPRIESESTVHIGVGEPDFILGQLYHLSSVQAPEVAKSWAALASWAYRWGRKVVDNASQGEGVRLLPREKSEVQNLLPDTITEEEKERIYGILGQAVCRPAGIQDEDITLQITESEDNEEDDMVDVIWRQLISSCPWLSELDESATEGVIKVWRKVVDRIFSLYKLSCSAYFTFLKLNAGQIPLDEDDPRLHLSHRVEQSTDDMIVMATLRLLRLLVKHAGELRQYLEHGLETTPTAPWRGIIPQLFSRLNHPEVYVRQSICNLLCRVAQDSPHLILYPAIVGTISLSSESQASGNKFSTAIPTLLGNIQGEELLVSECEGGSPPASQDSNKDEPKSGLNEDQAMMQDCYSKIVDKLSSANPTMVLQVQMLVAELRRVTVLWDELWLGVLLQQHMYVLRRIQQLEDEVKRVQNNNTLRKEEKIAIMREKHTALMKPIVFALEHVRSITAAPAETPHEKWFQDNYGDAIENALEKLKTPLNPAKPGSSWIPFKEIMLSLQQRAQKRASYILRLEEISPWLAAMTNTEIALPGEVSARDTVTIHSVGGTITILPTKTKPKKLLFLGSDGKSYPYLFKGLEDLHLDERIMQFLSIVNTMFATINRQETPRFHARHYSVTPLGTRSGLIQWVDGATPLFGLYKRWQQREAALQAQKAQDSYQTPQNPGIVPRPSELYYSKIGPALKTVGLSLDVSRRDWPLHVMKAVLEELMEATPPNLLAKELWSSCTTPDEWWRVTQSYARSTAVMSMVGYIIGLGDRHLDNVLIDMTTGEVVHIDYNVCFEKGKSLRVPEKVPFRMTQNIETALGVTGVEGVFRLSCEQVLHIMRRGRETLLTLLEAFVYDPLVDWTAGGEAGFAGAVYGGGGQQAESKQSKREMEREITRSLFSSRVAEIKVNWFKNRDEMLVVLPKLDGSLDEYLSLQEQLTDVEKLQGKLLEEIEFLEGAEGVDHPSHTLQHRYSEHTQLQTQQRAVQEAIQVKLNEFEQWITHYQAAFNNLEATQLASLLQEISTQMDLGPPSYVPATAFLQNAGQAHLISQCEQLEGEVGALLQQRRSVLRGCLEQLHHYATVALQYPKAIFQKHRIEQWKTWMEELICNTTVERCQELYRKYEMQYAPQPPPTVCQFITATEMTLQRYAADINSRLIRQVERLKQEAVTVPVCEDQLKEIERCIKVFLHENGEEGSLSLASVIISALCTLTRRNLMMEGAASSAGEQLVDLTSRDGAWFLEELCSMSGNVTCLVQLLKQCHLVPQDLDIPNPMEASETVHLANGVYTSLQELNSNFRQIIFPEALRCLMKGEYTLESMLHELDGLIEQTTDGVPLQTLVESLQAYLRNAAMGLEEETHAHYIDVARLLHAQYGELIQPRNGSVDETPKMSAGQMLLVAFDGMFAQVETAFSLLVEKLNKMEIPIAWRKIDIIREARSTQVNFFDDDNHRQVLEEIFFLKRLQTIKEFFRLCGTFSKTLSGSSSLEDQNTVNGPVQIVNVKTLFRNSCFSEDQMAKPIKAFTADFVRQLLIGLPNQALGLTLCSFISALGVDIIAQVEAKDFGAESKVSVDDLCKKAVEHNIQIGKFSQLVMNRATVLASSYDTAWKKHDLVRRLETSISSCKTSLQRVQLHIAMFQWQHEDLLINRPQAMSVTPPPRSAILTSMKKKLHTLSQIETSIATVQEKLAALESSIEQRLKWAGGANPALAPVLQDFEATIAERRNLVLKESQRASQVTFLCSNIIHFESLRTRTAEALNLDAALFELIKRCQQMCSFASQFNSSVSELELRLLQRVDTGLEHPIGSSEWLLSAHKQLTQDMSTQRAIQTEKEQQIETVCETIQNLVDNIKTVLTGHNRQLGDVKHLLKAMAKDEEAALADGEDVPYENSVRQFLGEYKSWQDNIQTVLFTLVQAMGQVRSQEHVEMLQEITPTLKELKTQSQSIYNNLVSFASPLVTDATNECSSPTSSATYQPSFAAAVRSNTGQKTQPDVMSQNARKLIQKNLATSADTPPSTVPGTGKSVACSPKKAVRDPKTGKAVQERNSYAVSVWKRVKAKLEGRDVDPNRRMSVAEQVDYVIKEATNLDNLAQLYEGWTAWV
inactive: [1] -0.039 | [2] 0.041 | [3] -0.085 | [4] 0.014 | [5] 0.042 | [6] 0 | [7] 0.025 | [8] -0.12 | [9] 0.023 | [10] 0.017

SLC25A38 (UniProt Q96DW6)
inactive: [1] 0.076 | [2] -0.027 | [3] -0.117 | [4] -0.035 | [5] -0.015 | [6] 0.046 | [7] -0.002 | [8] 0.026 | [9] 0.016 | [10] -0.057

TERF2IP (UniProt Q9NYB0)
inactive: [1] 0.038 | [2] -0.065 | [3] -0.106 | [4] 0.128 | [5] 0.008 | [6] -0.195 | [7] -0.052 | [8] -0.016 | [9] -0.011 | [10] -0.007

TIMM21 (UniProt Q9BVV7)
inactive: [1] 0 | [2] -0.001 | [3] -0.05 | [4] -0.048 | [5] -0.025 | [6] -0.007 | [7] -0.04 | [8] -0.016 | [9] 0.063 | [10] 0.051

STAT5B (UniProt P51692)
inactive: [1] -0.231 | [2] -0.083 | [3] -0.023 | [4] 0.045 | [5] -0.053 | [6] -0.33 | [7] 0.105 | [8] 0.138 | [9] 0.073 | [10] -0.052

SMARCAD1 isoform 2 (UniProt Q9H4L7)
inactive: [1] -0.086 | [2] -0.043 | [3] -0.243 | [4] 0.053 | [5] 0.016 | [6] -0.099 | [7] -0.056 | [8] 0.035 | [9] 0.029 | [10] -0.023
